# Records with an inconclusive call do not appear. Where a call stands in place of a potency, no number is given. A number with no mark means an inactive call. Active and inactive are the calls of the source. Unless noted, calls come from the whole dose curve; as a rule, active = well fitted curve in the direction sought with a large enough effect; inconclusive = small, poorly fitted or top-dose-only effect, or another doubt; inactive = no such curve, though single readings can be large; an effect the other way counts as inactive or inconclusive.
# Tests used:
# [1] = biological target: Calcium and integrin-binding protein 1 (Homo sapiens) (UniProt Q99828); test: Primary qHTS for Identification of Calcium Integrin Binding Protein 1 (CIB1) Competitor (AID 1508620);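 note: GST tagged CIB1 binding a fluorescein labelled alphaIIb integrin peptide tracer; top concentration of the series differs between compounds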
# Calcium and integrin-binding protein 1 (Homo sapiens), sequence (Q99828 whole entry, looked up): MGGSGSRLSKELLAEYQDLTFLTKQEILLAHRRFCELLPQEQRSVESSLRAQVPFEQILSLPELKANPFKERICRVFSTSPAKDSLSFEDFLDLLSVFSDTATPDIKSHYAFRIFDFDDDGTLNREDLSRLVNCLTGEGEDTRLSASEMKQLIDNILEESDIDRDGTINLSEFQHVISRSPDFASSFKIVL
# How it was run: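 CIB1-GST (1 uM final) and compound incubated 15 min at room temperature before adding FITC-alphaIIb peptide tracer (100 nM final). Competition for binding read by fluorescence polarization (ex 480, em 540) after another 15 min at room temperature.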
# [2] = biological target: Cytochrome P450 2D6 (Homo sapiens) (UniProt P10635); test: Cytochrome P450 family 2 subfamily D member 6 (CYP2D6) small molecule antagonists: luciferase biochemical (cell-free) qHTS assay (AID 1645840; active = well fitted curve in the direction sought with a large enough effect in the repeat runs; an effect the other way counts as inactive or inconclusive; note: nearly all actives have a fitted effect of over 55% in size; note: potency is the fitted concentration of half-maximal effect; for activity change, negative = inhibition: series mostly up to about 57 µM)
# Cytochrome P450 2D6 (Homo sapiens), sequence (P10635 whole entry, looked up): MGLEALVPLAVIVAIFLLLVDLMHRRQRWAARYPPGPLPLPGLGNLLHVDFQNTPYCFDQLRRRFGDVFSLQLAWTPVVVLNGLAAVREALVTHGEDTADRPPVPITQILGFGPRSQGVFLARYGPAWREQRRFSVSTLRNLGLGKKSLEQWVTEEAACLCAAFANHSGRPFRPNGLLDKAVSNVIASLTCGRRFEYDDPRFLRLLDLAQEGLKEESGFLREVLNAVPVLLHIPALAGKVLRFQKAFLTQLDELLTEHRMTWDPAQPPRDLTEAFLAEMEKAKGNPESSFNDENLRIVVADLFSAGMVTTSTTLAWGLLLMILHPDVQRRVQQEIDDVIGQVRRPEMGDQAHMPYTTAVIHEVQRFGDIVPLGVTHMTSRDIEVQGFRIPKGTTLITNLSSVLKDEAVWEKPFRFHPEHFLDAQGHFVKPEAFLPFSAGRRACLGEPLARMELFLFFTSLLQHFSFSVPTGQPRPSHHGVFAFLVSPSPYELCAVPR
# How it was run: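 P450-Glo CYP2D6 system: proluciferin substrate converted by enzyme to luciferin, read by luminescence proportional to activity. Enzyme-substrate mix with compound 10 min at room temperature, then NADPH regeneration 1 h before detection reagent.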
# [3] = biological target: Cytochrome P450 2C9 (Homo sapiens) (UniProt P11712); test: Cytochrome P450 family 2 subfamily C member 9 (CYP2C9) small molecule antagonists: luciferase biochemical (cell-free) qHTS assay (AID 1645842; active = well fitted curve in the direction sought with a large enough effect in the repeat runs; an effect the other way counts as inactive or inconclusive; note: nearly all actives have a fitted effect of over 55% in size; note: potency is the fitted concentration of half-maximal effect; for activity change, negative = inhibition: series mostly up to about 57 µM)
# Cytochrome P450 2C9 (Homo sapiens), sequence (P11712 whole entry, looked up): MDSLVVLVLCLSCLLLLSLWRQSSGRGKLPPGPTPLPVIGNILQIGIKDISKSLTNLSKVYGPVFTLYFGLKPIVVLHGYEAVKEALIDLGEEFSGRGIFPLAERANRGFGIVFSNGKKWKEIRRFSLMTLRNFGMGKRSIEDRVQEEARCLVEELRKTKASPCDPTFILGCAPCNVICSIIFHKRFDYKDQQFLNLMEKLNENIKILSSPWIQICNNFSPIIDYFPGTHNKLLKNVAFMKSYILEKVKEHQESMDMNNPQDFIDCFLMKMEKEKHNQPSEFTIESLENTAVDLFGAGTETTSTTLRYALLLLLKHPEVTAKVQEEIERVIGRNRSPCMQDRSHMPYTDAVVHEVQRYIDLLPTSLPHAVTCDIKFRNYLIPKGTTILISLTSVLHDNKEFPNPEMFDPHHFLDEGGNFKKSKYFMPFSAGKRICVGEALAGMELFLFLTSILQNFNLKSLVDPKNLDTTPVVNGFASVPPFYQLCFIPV
# How it was run: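 P450-Glo CYP2C9 system: proluciferin substrate with enzyme in mix containing 0.4% BSA, 10 min at room temperature, then NADPH regeneration solution added and incubated 1 h at 37C. Detection reagent stopped reaction; luminescence read after 20 min as RLU.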
# [4] = Primary qHTS for inhibitors of nuclear receptor binding SET domain protein 2 (NSD2) in an isogenic RCH-ACV NSD2 p.E1099K mutant (9B) (AID 1645876); note: nearly all actives have a fitted effect of over 70% in size
# [5] = Primary qHTS for inhibitors of nuclear receptor binding SET domain protein 2 (NSD2) in an RCH-ACV wild type WT cells (2C) (AID 1645877); note: nearly all actives have a fitted effect of over 70% in size
smiles,measurement,setting,value
COc1cccc(CN(C(=O)CC(C)(C)C)C2CC(C(=O)N3CCNCC3)N(Cc3ccc4c(c3)OCO4)C2)c1 (stereo unspecified),Potency,[1],inactive
same,Potency,[2],26.8 µM (active)
Cc1ccc([C@@H]2CC=C(C(=O)O)[C@H](c3ccc(C(C)(C)C)cc3)N2S(=O)(=O)c2ccc(C)cc2)cc1,Potency,[1],inactive
CCOc1ncc(S(=O)(=O)N2CCN(CC)CC2)cc1-c1nc2c(CC)n(CCOC)nc2c(=O)[nH]1,Potency,[1],inactive
same,Potency,[2],inactive
same,Potency,[3],10.7 µM (active)
same,Potency,[4],inactive
same,Potency,[5],inactive
CN1CCc2cc(Cl)c(O)cc2[C@@H](c2cccc3c2OCC3)C1,Potency,[1],inactive
same,Potency,[2],0.477 µM (active)
same,Potency,[3],inactive
C/C=C/C=C/C=C/C(=O)O[C@@H]1C=C(CO)[C@](O)(CO)[C@@]2(C)CCCC(C)(C)[C@H]12,Potency,[1],inactive
COc1cc(Cc2cnc(N)nc2N)c(C(C)C)cc1OC,Potency,[1],inactive
same,Potency,[2],inactive
same,Potency,[3],inactive
Cc1onc(-c2c(Cl)cccc2Cl)c1CC(=O)NCc1ccc(OCC(F)(F)F)nc1,Potency,[1],inactive
same,Potency,[2],19 µM (active)
same,Potency,[3],2.39 µM (active)
CCC(=O)N1CCc2cc(OC)c(O)cc2C1,Potency,[1],inactive
CC(=O)O[C@@H]1C[C@@H](C)[C@](O)(CCC2=CC(=O)OC2)[C@@]2(C)CCCC(C)(C)C12 (stereo partly specified),Potency,[1],inactive
CC1OC(O[C@@H]2[C@H](O)[C@@H](OC3OC(CO)C(O)C(O)C3O)[C@H](OC(=O)[C@]34CCC(C)(C)C[C@H]3C3=CCC5[C@@]6(C)CC[C@H](O[C@@H]7O[C@H](C(=O)O)[C@@H](O)[C@H](O[C@@H]8OC[C@@H](O)[C@H](O)[C@H]8O)[C@H]7O[C@@H]7O[C@H](CO)[C@H](O)[C@H](O)[C@H]7O)[C@@](C)(C=O)C6CC[C@@]5(C)[C@]3(C)C[C@H]4O)O[C@@H]2C)C(O)C(O)C1OC1OCC(O)C(O)C1O (stereo partly specified),"activity change, negative = inhibition",[1],-2.12% [at 12.4 µM]
